{"source": "PubChem BioAssay AID1347165", "about": "(National Center for Advancing Translational Sciences (NCATS), 2019)", "note": "Hit rate of the full screen: of about 220,000 compounds, about 5,700 (2.6%) were called active. Where a call stands in place of a potency, no number is given. Another 18% or so got no clear call; they are omitted. Calls come from the whole dose curve; as a rule, active = well fitted inhibition curve with a large enough effect; inconclusive = small, poorly fitted or top-dose-only effect; inactive = no such curve, though single readings can be large or run the other way. For the sample, actives were picked, then their nearest neighbours and some compounds at random. Potency is the fitted concentration of half-maximal effect.", "data": [{"target": "Lysine-specific demethylase 5B (Homo sapiens) (UniProt Q9UGL1)", "sequence (Q9UGL1 whole entry, looked up)": "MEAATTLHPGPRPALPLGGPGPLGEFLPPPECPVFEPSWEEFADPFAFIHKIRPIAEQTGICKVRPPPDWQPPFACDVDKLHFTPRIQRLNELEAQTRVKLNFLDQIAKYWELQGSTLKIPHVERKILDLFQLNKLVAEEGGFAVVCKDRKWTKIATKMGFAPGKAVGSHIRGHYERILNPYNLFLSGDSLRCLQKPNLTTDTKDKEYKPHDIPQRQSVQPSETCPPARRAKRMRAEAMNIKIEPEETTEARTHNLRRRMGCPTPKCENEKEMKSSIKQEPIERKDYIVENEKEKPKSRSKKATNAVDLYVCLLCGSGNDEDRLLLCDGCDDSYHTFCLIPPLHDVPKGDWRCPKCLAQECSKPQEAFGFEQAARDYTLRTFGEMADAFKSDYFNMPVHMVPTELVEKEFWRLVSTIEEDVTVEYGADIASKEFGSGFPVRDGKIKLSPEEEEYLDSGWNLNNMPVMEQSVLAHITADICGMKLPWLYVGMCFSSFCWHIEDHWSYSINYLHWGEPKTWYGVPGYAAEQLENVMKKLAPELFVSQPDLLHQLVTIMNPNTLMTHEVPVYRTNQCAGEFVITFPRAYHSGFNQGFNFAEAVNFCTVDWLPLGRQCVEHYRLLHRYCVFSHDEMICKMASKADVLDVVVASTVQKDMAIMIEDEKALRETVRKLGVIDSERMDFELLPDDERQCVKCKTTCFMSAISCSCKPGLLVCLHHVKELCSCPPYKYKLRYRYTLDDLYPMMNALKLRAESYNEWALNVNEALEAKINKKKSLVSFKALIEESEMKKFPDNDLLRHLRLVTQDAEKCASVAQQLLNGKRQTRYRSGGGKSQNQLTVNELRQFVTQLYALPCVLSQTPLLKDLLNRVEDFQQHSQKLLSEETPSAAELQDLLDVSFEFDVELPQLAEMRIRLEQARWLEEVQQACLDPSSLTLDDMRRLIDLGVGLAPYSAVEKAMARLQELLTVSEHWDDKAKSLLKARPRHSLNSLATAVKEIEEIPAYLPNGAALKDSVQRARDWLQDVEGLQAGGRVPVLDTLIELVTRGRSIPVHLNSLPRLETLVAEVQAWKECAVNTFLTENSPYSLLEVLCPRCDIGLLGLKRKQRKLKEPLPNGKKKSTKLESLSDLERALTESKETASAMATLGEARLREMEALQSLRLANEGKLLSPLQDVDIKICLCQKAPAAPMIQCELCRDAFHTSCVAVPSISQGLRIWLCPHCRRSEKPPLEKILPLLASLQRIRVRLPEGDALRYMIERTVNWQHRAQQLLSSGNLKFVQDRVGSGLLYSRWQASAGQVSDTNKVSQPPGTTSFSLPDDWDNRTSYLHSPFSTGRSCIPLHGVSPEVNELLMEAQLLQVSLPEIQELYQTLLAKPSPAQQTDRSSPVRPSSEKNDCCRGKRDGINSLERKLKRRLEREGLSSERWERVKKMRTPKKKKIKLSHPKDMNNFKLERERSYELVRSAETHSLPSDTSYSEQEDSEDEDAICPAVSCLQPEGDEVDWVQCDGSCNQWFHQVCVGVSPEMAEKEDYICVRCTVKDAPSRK", "test": "Primary screen for KDM5B Histone Demethylases FDH-coupled qHTS; note: nearly all actives have a fitted effect of over 70% in size", "details": "FDH-coupled NADH fluorescence (FDH is formaldehyde dehydrogenase); series mostly up to 57.7 µM", "procedure,_shortened": "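Here, H3K4me3 peptide (12.5 µM in substrate mix) is demethylated by KDM5BΔAP, 200 nM final, after 10 min compound exposure. Formaldehyde product is coupled through FDH (0.25 U/mL in mix) to NADH fluorescence; 30-min ΔRFU feeds dose-response curves.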", "values": [{"smiles": "CCN(CC)c1nc2ccccc2nc1C(=O)Nc1ccc(C)c(C)c1", "Potency": "inactive"}, {"smiles": "Cc1c(-c2ccccc2)nc2ccccc2c1C(=O)OCC(N)=O", "Potency": "inactive"}, {"smiles": "Cc1cccc(NC(CNS(=O)(=O)c2ccccc2)c2ccccc2)c1", "note": "(configuration not stated)", "Potency": "inactive"}, {"smiles": "CC(C)NC(=O)C1(CCO)CCN(c2ncccn2)C1", "note": "(configuration not stated)", "Potency": "31.6 µM (active)"}, {"smiles": "NS(=O)(=O)c1ccc(F)c(C(=O)NCc2noc(-c3ccco3)n2)c1", "Potency": "inactive"}, {"smiles": "O=C(NCc1ccc(F)cc1F)c1nnn2c1COC(c1ccc(Br)cc1)C2", "note": "(configuration not stated)", "Potency": "inactive"}, {"smiles": "Cc1cc(N2CCC(NC(=O)c3ccc(N(C)C)cc3)C2=O)ccc1F", "note": "(configuration not stated)", "Potency": "inactive"}, {"smiles": "Cc1ccc(Nc2nnc(-c3ccc(C)c(S(N)(=O)=O)c3)c3ccccc23)c(C)c1", "Potency": "inactive"}, {"smiles": "CCOc1cccc2cc(-c3cc(=O)oc4cc(OC(=O)N5CCOCC5)ccc34)c(=O)oc12", "Potency": "inactive"}, {"smiles": "O=C1CN(Cc2cc3cc4c(cc3[nH]c2=O)OCO4)CCCN1", "Potency": "20 µM (active)"}, {"smiles": "O=C(CSc1ncnc2sc3c(c12)CCCC3)Nc1ccc(F)cc1", "Potency": "inactive"}, {"smiles": "Cc1ccc(Nc2n[nH]nc2C(=O)Nc2ccc(C)cc2Cl)cc1", "Potency": "inactive"}, {"smiles": "Cc1nn2c(c1-c1ccccc1-c1ccccc1)N(C(=O)CN1CCOCC1)CCC2", "Potency": "inactive"}, {"smiles": "O=C(CCNc1c(-c2ccccc2)nc2cnccn12)N1CCC(N2CCCCC2)CC1", "Potency": "28.2 µM (active)"}, {"smiles": "O=C(NCc1ccc(F)cc1)c1nc(-c2ccccc2)c2ccccn12", "Potency": "28.2 µM (active)"}, {"smiles": "O=C(Cc1ccc(Cl)cc1)N1CCc2c(nc3cc[nH]n3c2=O)C1", "Potency": "31.6 µM (active)"}, {"smiles": "O=C(c1ccccc1F)N1CCN(C(=O)c2c[nH]c3ccccc23)CC1", "Potency": "inactive"}, {"smiles": "Cc1ccc(C)c(C(NC(=O)c2ccccc2C)c2cccnc2)c1", "note": "(configuration not stated)", "Potency": "inactive"}, {"smiles": "Fc1ccc(Nc2nc(-c3ccccc3F)no2)cc1", "Potency": "inactive"}, {"smiles": "CCCCn1nc(C(=O)NC(CC)CC)c2ccccc2c1=O", "Potency": "inactive"}, {"smiles": "Cc1nc(-c2cn(C3CCCN(C(=O)c4cc(F)ccc4F)C3)nn2)no1", "note": "(configuration not stated)", "Potency": "inactive"}, {"smiles": "Cc1noc(C)c1-c1cc(-c2cncnc2)cn2cncc12", "Potency": "inactive"}, {"smiles": "N#Cc1cccc(Cn2c(=O)c3c(ncn3C3CCCC3)n(Cc3ccccc3)c2=O)c1", "Potency": "inactive"}, {"smiles": "COc1ccc(N2CCN(c3nc(C(=O)NC4CCCCCC4)cs3)CC2)cc1", "Potency": "inactive"}, {"smiles": "CN(C)C(=O)c1cccnc1OC1CCN(C(=O)Cc2ccc(Cl)cc2)C1", "note": "(configuration not stated)", "Potency": "inactive"}, {"smiles": "CN(C)c1ccc(C(=O)NCc2nnc3cc(-c4nc(C5CC5)no4)ccn23)cc1", "Potency": "inactive"}, {"smiles": "CN(C)c1cccc(-c2cnc(Nc3ccc(N4CCOCC4)cc3)c3c2CCO3)c1", "Potency": "35.5 µM (active)"}, {"smiles": "O=C(NCCCN1CCCC1)c1cccnc1", "Potency": "inactive"}, {"smiles": "CCn1ccnc1CN(C)C1CCCN(CCc2ccccc2)C1", "note": "(configuration not stated)", "Potency": "inactive"}, {"smiles": "CCCC(=O)Nc1ccc2c(c1)nc(CCNC(=O)c1ccco1)n2C", "Potency": "inactive"}, {"smiles": "O=C(Nc1ccccc1)c1nc2c(o1)CCN(Cc1cccc(Cl)c1)CC2", "Potency": "28.2 µM (active)"}, {"smiles": "Cc1cn2nc(C(=O)NCc3cccs3)cc2c(N2CCCC2)n1", "Potency": "inactive"}, {"smiles": "Cc1cccc2nnc(N3CCN(C(=O)c4ccc(F)c(F)c4)CC3)n12", "Potency": "28.2 µM (active)"}, {"smiles": "Cc1nn2c(c1-c1ccccc1C(C)C)N(C(=O)c1cccc(C#N)c1)CCC2", "Potency": "inactive"}, {"smiles": "O=C(Nc1ccc2oc(=O)ccc2c1)c1cccc2ccccc12", "Potency": "inactive"}, {"smiles": "Cn1c(=O)c2c(nc(SCC(=O)Nc3ccccc3)n2Cc2ccccc2Cl)n(C)c1=O", "Potency": "inactive"}, {"smiles": "CN1CCC(N2CC[C@H](c3nc4ccccc4s3)C2)CC1", "Potency": "28.2 µM (active)"}, {"smiles": "COc1ccc(CC(=O)NC(CCSC)c2nc3ccccc3[nH]2)cc1", "note": "(configuration not stated)", "Potency": "inactive"}, {"smiles": "Cc1ccc(C(C)C)c(OCCSc2nc3ccccc3n2CC(=O)O)c1", "Potency": "inactive"}, {"smiles": "CC(=O)c1ccc(N2CCN(C(=O)CCNC(=O)Cn3ccc4ccccc4c3=O)CC2)cc1", "Potency": "inactive"}, {"smiles": "CCn1nc(C(=O)Nc2ccc(I)cc2C)c2ccccc2c1=O", "Potency": "inactive"}, {"smiles": "Cc1c(C(=O)NCCN(C)C)oc2ccc(S(=O)(=O)N3CCCC3)cc12", "Potency": "inactive"}, {"smiles": "Cc1ccc(NC(=O)c2ccoc2)cc1I", "Potency": "inactive"}, {"smiles": "COc1nc2nc(CC3CC3)n(C)c2cc1-c1cccc(NC(C)=O)c1", "Potency": "35.5 µM (active)"}, {"smiles": "CNC(=O)c1cccc(NC(=O)CC(C)(C(=O)O)c2ccccc2)c1", "note": "(configuration not stated)", "Potency": "inactive"}, {"smiles": "Cc1ccc(C)c(-c2cc3c(=O)n(CCNC(=O)c4ccncc4)ccn3n2)c1", "Potency": "inactive"}, {"smiles": "CCOc1ccc(-c2nc(Cn3nnc(C(=O)NCc4ccc(Cl)cc4)c3N)c(C)o2)cc1OC", "Potency": "inactive"}, {"smiles": "Cc1ccc(C(=O)C(C)OC(=O)Cc2n[nH]c(=O)c3ccccc23)cc1C", "note": "(configuration not stated)", "Potency": "inactive"}, {"smiles": "COc1ccc(C(=O)N[C@H]2C[C@@H]3CC[C@H]2C3)cc1", "Potency": "inactive"}, {"smiles": "COc1ccc2[nH]c3c(c2c1)CCNC31CCN(C(=O)c2ccccc2)CC1", "Potency": "inactive"}, {"smiles": "N#CC(C#N)=C(Nc1ccc(Oc2ccccc2)cc1)C(F)(F)C(F)(F)F", "Potency": "inactive"}, {"smiles": "CCC1(C)CC(CC(=O)OC(C)CN(C)C)(c2ccccc2)CCO1", "note": "(configuration not stated)", "Potency": "inactive"}, {"smiles": "CNc1nc(C(=O)NCc2ccc3[nH]c(-c4ccc(F)cc4)c(C)c3c2)cs1", "Potency": "5.62 µM (active)"}, {"smiles": "O=C1COc2ccc(-c3cncnc3)nc2CN1Cc1ccc(F)cc1", "Potency": "inactive"}, {"smiles": "COc1cccc(-c2noc(CC3CCN(C(=O)c4ccc(F)cc4)CC3)n2)c1", "Potency": "inactive"}, {"smiles": "Cc1cc(C)c(NC(=O)COc2ccc(C(=O)Nn3c(C)ccc3C)cc2)c(C)c1", "Potency": "inactive"}, {"smiles": "O=S(=O)(c1ccc(F)cc1)N1CCn2cccc2C1c1ccccc1F", "note": "(configuration not stated)", "Potency": "inactive"}, {"smiles": "COCC(=O)Nc1ccc2c(c1)CN(Cc1ccccc1F)C(=O)C(C)O2", "note": "(configuration not stated)", "Potency": "inactive"}, {"smiles": "CC1CCC(NC(=O)CCCc2ccccc2)CC1", "note": "(configuration not stated)", "Potency": "inactive"}, {"smiles": "O=C(O)CC1C(=O)NCCN1Cc1ccc(Cl)c(F)c1", "note": "(configuration not stated)", "Potency": "inactive"}, {"smiles": "O=c1[nH]c(C2CCCN(Cc3ccc(-c4ccsc4)cc3)C2)nc2ccc(F)cc12", "note": "(configuration not stated)", "Potency": "79.4 µM (active)"}, {"smiles": "COC(=O)[C@@H]1Cc2c([nH]c3ccccc23)[C@H]2C[C@H](NCCNC(C)=O)C[C@@H](c3ccc(C)cc3)N21", "Potency": "17.8 µM (active)"}]}]}
